We go through 72 compounds from PubChem BioAssay AID493191 (Broad Institute, 2011).

The whole screen tested about 1,300 compounds, of which about 330 (25%) were called active. The rule behind the calls is not given here. Only a sample is shown. Where a call stands in place of a potency, no number is given. Potency and affinity values are given separately.

This test is described as follows: growth inhibition of MALME3 cells – cell-based, CellTiter-Glo, cherry-picked, orthogonal assay for MITF inhibitor project, dose response (AID 493191). As to conditions: MALME3 melanoma viability, CellTiter-Glo luminescence, 24 h; series mostly up to 35 µM.
Turning to `CN(C)CCNC(=O)COc1ccc(C23CC4CC(CC(C4)C2)C3)cc1`, the result was inactive.

For the compound `CN(C)c1ccc(/C=C2\SC(=O)N(CCc3nnc(N)s3)C2=O)cc1`, the compound was classed as inactive.

For the compound `Cc1[nH]n(-c2ccccc2)c(=O)c1N=Nc1cccc(C(=O)O)c1`, the call was inactive.

For the compound `C/C(=C\c1ccccc1)C(=O)Nc1ccc(Cl)cn1`, the result was inactive.

As to `O=[N+]([O-])c1ccccc1OCCCOc1cccc2cccnc12`, the result was inactive.

Regarding `O=[N+]([O-])c1cc(CN2CCN(c3ccccc3)CC2)c(O)c2ncccc12`, the result was inactive.

Regarding `Cc1ccc(-c2cn(-c3ccc(SC(F)F)cc3)c3[n+]2CCC3)cc1`, the compound was called inactive.

For the compound `COc1ccc(N(CC(=O)NCC2CCCO2)S(=O)(=O)c2ccccc2)cc1OC` (configuration not stated), the compound was classed as inactive.

As for `C#CC(=O)N(c1ccc(OC)c(OC)c1)C(C(=O)NC1CCCC1)c1cccs1` (configuration not stated), the compound was classed as inactive.

For the compound `C#CC(=O)N(c1ccc(OC)cc1OC)C(C(=O)NC1CCCC1)c1cccs1` (configuration not stated), the outcome was inactive.

Consider `Cc1ccc(NC(=O)c2ccc(OCC3CCCO3)cc2)c(C)c1` (configuration not stated), for which the call was inactive.

For `CN(C)/C=N/c1ncc(C(=O)c2ccccc2)s1`, the call was inactive.

As for `Cc1ccc2nc(Cc3ccc(N)cc3)oc2c1`, the compound was called inactive.

`CCc1nc2oc3ccccc3c(=O)c2cc1C(=O)OC`: the outcome was inactive.

`COCCN(C(=O)CCl)C(C(=O)NC1CCCCC1)c1ccccc1C` (configuration not stated): the outcome was inactive.

For the compound `COc1ccc(C(C(=O)NC2CCCCC2)N(C(=O)CCl)c2ccc(OC)cc2)cc1` (configuration not stated), the outcome was inactive.

As for `COc1ccc(N(C(=O)CCl)C(C(=O)NC2CCCCC2)c2cccnc2)cc1` (configuration not stated), the outcome was inactive.

With `Cc1cc(NC(=O)c2ccc(Cl)cc2Cl)no1`, the compound was classed as inactive.

For `COCn1c(COc2ccccc2)nc2ccccc21`, the result was inactive.

Take `COc1ccc(Br)cc1/C=C/C(=O)c1ccc(NC(C)=O)cc1`: the result was inactive.

`O=C(N/N=C/c1ccccc1Cl)c1n[nH]c2c1CCCC2`: the result was inactive.

Regarding `Nc1c(N(CCC2=CCCCC2)C(=O)COc2ccc([N+](=O)[O-])cc2)c(=O)[nH]c(=O)n1Cc1ccccc1`, the compound was called inactive.

As for `Nc1ccc(Oc2cccc(Oc3ccc(N)cc3)c2)cc1`, the compound was called inactive.

For the compound `O=[N+]([O-])c1ccc(Sc2cc[n+]([O-])c3ccccc23)c([N+](=O)[O-])c1`, the outcome was inactive.

As to `Cc1ccc(O)c(NC(=O)c2ccc3c(c2)C(=O)N(CC(C)C)C3=O)c1`, the compound was called inactive.

Consider `O=C(Nc1ccc2nc3n(c(=O)c2c1)CCCC3)c1cc([N+](=O)[O-])ccc1F`, for which the compound was classed as inactive.

In the case of `O=C(Nc1ccc2c(c1)OCCO2)c1cccc(Cl)c1Cl`, the outcome was inactive.

For `CC(C)CN=C(NS(=O)(=O)c1ccccc1)C(Cl)(Cl)Cl`, the call was inactive.

As to `CC(=O)c1c(C)[nH]c(C(=O)Nc2ccc(C)c(C)c2)c1C`, the result was inactive.

With `Cc1ccc(C(=O)Nc2nc3ccc(Cl)cc3s2)o1`, the call was inactive.

On to `Cc1cc(C(F)(F)F)c2c(N)c(C(=O)Nc3cc(C)on3)sc2n1`, for which the compound was called inactive.

Regarding `O=C(Nc1nc2ccccc2s1)c1ccccc1[N+](=O)[O-]`, the call was inactive.

On to `CN(c1ccc2nc3ccccc3c(=O)n2n1)C1CCCCC1`, for which the compound was called inactive.

For the compound `CCOc1ccccc1-c1nc(-c2ccc(C)nc2OC)no1`, the compound was classed as inactive.

In the case of `CC(=O)Nc1nc(C)c(-c2csc(Nc3cccc(C(C)=O)c3)n2)s1`, the call was inactive.

For the compound `CS(=O)(=O)c1nc(-c2ccc(F)cc2)cc(C(F)(F)F)n1`, the result was inactive.

As for `COc1ccccc1-c1nc(-c2ccc(C)nc2OC)no1`, the compound was classed as inactive.

`CCOC(=O)c1cnc2c(ccc3ccccc32)c1N`: the compound was called inactive.

Turning to `O=C(Nc1ccc(S(=O)(=O)N2CCCCCC2)cc1)c1[nH]ncc1[N+](=O)[O-]`, the outcome was inactive.

Consider `O=C(Nc1ccc(Cl)c(S(=O)(=O)N2CCOCC2)c1)c1ccc(OCC2CCCO2)cc1` (configuration not stated), for which the compound was called inactive.

As to `O=C(Nc1cccc(Cl)c1)Nc1cc(S(=O)(=O)N2CCCCC2)ccc1Cl`, the outcome was inactive.

Take `O=C(N/N=C\c1cc(Br)ccc1O)c1ccc(S(=O)(=O)N2CCCCC2)cc1`: the compound was classed as inactive.

As for `Cc1ccc(NC(=O)c2ccc([N+](=O)[O-])s2)cc1S(=O)(=O)N1CCOCC1`, the compound was classed as inactive.

For the compound `O=C1CN(c2ccccc2)C(=S)N1C(=O)c1ccc(Br)cc1`, the compound was classed as inactive.

Take `COc1ccc(NC(=O)c2cc(F)cc(F)c2)cc1Cl`: the outcome was inactive.

`CN(C)c1ccc(NC(=O)Nc2ccc3c(c2)nnn3C)cc1`: the compound was classed as inactive.

For the compound `O=[N+]([O-])/C=C\c1ccc(N2CCOCC2)cc1`, the compound was classed as inactive.

Take `COc1ccc(C(NC(C)=O)c2ccc3cccnc3c2O)c(OC)c1` (configuration not stated): the compound was called inactive.

Turning to `CCOC(=O)c1ccc2nc(C)c(CCC(C)=O)c(Cl)c2c1`, the result was inactive.

`COc1ccc(C(=O)Nc2ccc(C)cn2)c(OC)c1`: the outcome was inactive.

As for `CC(C)N1C(=O)S/C(=C\c2ccc(-c3ccc(Cl)c(C(=O)O)c3)o2)C1=O`, the call was inactive.

Turning to `COC(=O)c1ccc(COc2ccc3c(c2)CCC3)o1`, the compound was classed as inactive.

Turning to `CN=c1scc(-c2ccccc2F)n1/N=C/c1ccc[nH]1`, the call was inactive.

With `O=C(/C=C/c1ccc2c(c1)OCO2)N1CCCCC1`, the compound was called inactive.

As to `CCCC(=O)NC(c1ccc(OC)c(OC)c1)c1cc(Cl)c2cccnc2c1O` (configuration not stated), the compound was called inactive.

Turning to `CCC(=O)NC(c1ccccc1OC)c1ccc2cccnc2c1O` (configuration not stated), the result was inactive.

Regarding `COc1cnc(-c2ccccn2)nc1NC(C)C`, the call was inactive.

Take `CCNC(=O)CC1C(=O)N(c2ccc(F)cc2)C(=O)N1CCc1ccc(OC)cc1` (configuration not stated): the compound was classed as inactive.

In the case of `COc1ccc(C(=O)C(CN2CCOCC2)c2ccccc2)cc1` (configuration not stated), the call was inactive.

For `COc1ccc(C(=O)CCNc2ccc(F)cc2)cc1`, the outcome was inactive.

In the case of `COc1ccc(C(=O)C(CN2CCCC2)c2ccccc2)cc1` (configuration not stated), the compound was called inactive.

As to `c1ccc(-n2ncc3c(NCc4cccs4)ncnc32)cc1`, the compound was called inactive.

With `CC(C)(C)c1ccc(C(=O)Nc2sc3c(c2C(=O)O)CCC3)cc1`, the call was inactive.

On to `Cc1cc(C)c2c(N)c(C(=O)Nc3ncc(C)s3)sc2n1`, for which the compound was called inactive.

Consider `O=C(CC(=O)c1ccccc1)Nc1ccccc1`, for which the compound was classed as inactive.

Consider `O=C(CNC(=O)c1ccc(Br)cc1)c1ccccc1`, for which the compound was classed as inactive.

On to `C/C(=N/N=C(/C)c1cccs1)c1cccs1`, for which the call was inactive.

On to `CCC[n+]1c(C)sc2c3c(ccc21)CCCC3`, for which the compound was called inactive.

On to `Cc1nc2cc(NC(=O)Nc3cccc([N+](=O)[O-])c3)ccc2n1C`, for which the result was inactive.

Take `Cn1cc([N+](=O)[O-])c(C(=O)Nc2cc(Oc3ccccc3)cc([N+](=O)[O-])c2)n1`: the result was inactive.

For the compound `Cc1cc(C)c2c(N)c(C(=O)N/N=C/c3cccnc3)sc2n1`, the call was inactive.

With `O=C(O)C1CCN(C(=O)OCc2ccccc2)CC1`, the compound was called inactive.
